Bioassay records as filed in PubChem BioAssay.
CYP2C19 activ: human CYP2C19 activators, primary screen, biochemical, luminescence; 96,000 tested, under 10 active; recombinant CYP2C19, luciferin-H EGE luminescence; active compounds read high; 0 = fully inhibited enzyme, 1 = untreated enzyme; AID 1025, 2008; activation factor at 5 µM; Cytochrome P450 2C19 (Homo sapiens), P33261;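 active means activation factor of at least 2 at 5 µM in the primary screen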
Target sequence (P33261 whole entry, looked up): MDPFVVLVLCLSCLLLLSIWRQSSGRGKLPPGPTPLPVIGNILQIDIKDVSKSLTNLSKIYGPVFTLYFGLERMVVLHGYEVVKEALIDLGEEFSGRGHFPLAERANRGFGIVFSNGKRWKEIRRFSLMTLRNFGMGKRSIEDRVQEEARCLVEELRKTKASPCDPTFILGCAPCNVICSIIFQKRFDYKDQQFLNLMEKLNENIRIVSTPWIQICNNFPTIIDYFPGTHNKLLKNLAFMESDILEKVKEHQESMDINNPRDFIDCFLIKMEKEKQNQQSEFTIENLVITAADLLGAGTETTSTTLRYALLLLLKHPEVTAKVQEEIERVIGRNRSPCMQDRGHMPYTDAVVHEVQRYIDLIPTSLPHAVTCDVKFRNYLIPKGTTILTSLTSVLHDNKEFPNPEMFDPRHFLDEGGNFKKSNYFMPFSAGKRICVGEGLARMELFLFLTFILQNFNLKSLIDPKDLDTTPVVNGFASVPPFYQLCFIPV
CYP2C9 inhib: blockers of cytochrome P450 2C9 activity – biochemical, luminescence, ADME assay, primary screen | inhibition, % at 5 µM | CYP2C9 Supersomes, luciferin-H conversion | hit rate 20% among 96,000;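 active means blocking of liver enzyme CYP2C9 beyond about 50% at 5 µM, limit read from the data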
CYP2C9 act: human CYP2C9 activators, primary screen, biochemical, luminescence | recombinant CYP2C9, luciferin-H conversion; active compounds read high; factor 1 = untreated enzyme, 0 = blocked | activation factor at 5 µM | hit rate 1.4% among 96,000;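 active means activation factor of 2 or more for CYP2C9 at a 5 µM dose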
CYP2C19 inhib: blockers of cytochrome P450 2C19 activity – biochemical, luminescence, ADME assay, primary screen. P33261. CYP2C19 Supersomes, luciferin-H EGE luminescence, 30 min. inhibition, % at 5 µM. hit rate 21% among 96,000. AID 778, 2007;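 active means CYP2C19 inhibition above a set limit at 5 µM in the primary screen, cut at about 50% in these data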
Cav3 T inh: Cav3.2 calcium influx blockers – cell-based, Fluo-4 calcium fluorescence, FDSS, MLSMR library, primary screen | Voltage-dependent T-type calcium channel subunit alpha-1H (Homo sapiens), O95180 | Cav3.2-expressing cells; active compounds read low | B-score at 10 µM | hit rate 4% among 100,000 | AID 449739, 2010;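 active means single-dose well whose peak fluorescence ratio is a statistical outlier from its plate by either plate-standardised score or position-corrected B-score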
Of the large screens only hits and unclear results are named; the others gave an inactive call. Most compounds without a hit are left out; they make up all but 27% or so of the library.

Cc1ccc(Cn2cccc(NC(=O)c3ccco3)c2=O)cc1	CYP2C9 inhib 60, CYP2C19 inhib 72
Cc1ccc(-c2nnc3n2N=C(c2ccc(Br)cc2)CS3)cc1	none
O=C(NCc1n[nH]c(=S)n1-c1cccc(Cl)c1)c1ccc(S(=O)(=O)N2CCCC2)cc1	CYP2C9 inhib 61.0
CCN(C(=O)CSc1ncccc1C(=O)OC(C)C)c1cccc(C)c1	CYP2C19 inhib 53.1, Cav3 T inh -5.56
CCN(CC)c1ccc(-c2c(C#N)c(N)nc(OC)c2C#N)cc1	CYP2C9 inhib 54.3
N#CC(C(=O)OCc1ccccc1)c1nc2ccccc2nc1N1CCOCC1 (stereo unspecified)	CYP2C19 inhib 50
O=C(Nc1ccccc1C(=O)NCc1ccco1)c1ccco1	CYP2C9 inhib 71
Cc1cccc(-n2cnc(C(=O)N/N=C\c3ccc(Br)cc3)c2)n1	none
c1cncc(-c2nn3c(Cn4cnc5ccccc54)nnc3s2)c1	none
O=C(CCCOc1ccccc1)N1CCN(c2ccc(F)cc2)CC1	CYP2C19 inhib 77.4, Cav3 T inh -7.78
CC1CN(C(=O)c2ccccc2)OC(c2ccc3c(c2)OCO3)O1 (stereo unspecified)	none
Cc1nnc(SCC(=O)Nc2nsc(-c3ccc(C(C)(C)C)cc3)n2)s1	Cav3 T inh -7.6
O=C(Cn1ncn2c(cc3ccccc32)c1=O)NCCC1=CCCCC1	CYP2C19 inhib 99
O=c1cc(O)nc(SC23CC4CC(CC(C4)C2)C3)[nH]1	none
CN(Cc1nc2ccccc2n1C)S(=O)(=O)c1ccc(Cl)cc1	none
CCn1c(COc2cccc3ccccc23)nnc1SCC(=O)OC1CCCCC1	CYP2C19 inhib 87.8, Cav3 T inh -5.59
Cc1ccc(NC(=O)Cn2cncc2-c2ccc([N+](=O)[O-])cc2)cc1C	none (no result: Cav3 T inh)
Cc1ccc(C(=O)NCCSc2ccc(Cl)cc2)cc1[N+](=O)[O-]	Cav3 T inh -5.8 (no result: CYP2C19 activ, CYP2C9 inhib, CYP2C9 act, CYP2C19 inhib)
COc1ccc(/C(O)=C/C(=O)C(=O)NNC(=O)C(O)(c2ccccc2)c2ccccc2)cc1	Cav3 T inh -9.67
Cc1cc(C)cc(N(CC(=O)NC2CCC(C)CC2)S(=O)(=O)c2c(C)noc2C)c1 (stereo unspecified)	none
CC#CCN1C(=O)N[C@@H](c2ccccc2)C(C(=O)OC)=C1C	none (no result: CYP2C19 activ, CYP2C9 inhib, CYP2C9 act, CYP2C19 inhib)
CC(C)(C)c1ccc(C(=O)Nc2ccccc2NC(=O)c2ccco2)cc1	none (no result: CYP2C19 activ, CYP2C9 inhib, CYP2C9 act, CYP2C19 inhib)
Cc1cc(NC(=O)c2cc3ccccc3oc2=O)no1	none
CCNC(=O)NC(=O)C(C)Sc1ccc2c(c1)OCCO2 (stereo unspecified)	CYP2C19 inhib 53
CSc1cccc(NC(=O)CN(C)S(=O)(=O)c2ccccc2)c1	CYP2C19 inhib 86
O=C(NC1CCSC1=O)c1cccc(C(=O)NC2CCSC2=O)c1 (stereo unspecified)	none (no result: Cav3 T inh)
Cc1ccc(Nc2nc(N)nc(CN3CCN(C)CC3)n2)cc1	none
Cc1onc(-c2ccccc2Cl)c1C(=O)Nc1ccccc1N1CCOCC1	CYP2C9 inhib 69, CYP2C19 inhib 61
CCOC(=O)C(NC(C)=O)(OCc1ccc(F)cc1)C(F)(F)F (stereo unspecified)	CYP2C19 inhib 55.3
COc1ccc(OC(C)C(=O)N2CCc3ccccc3C2)cc1 (stereo unspecified)	CYP2C19 inhib 52
O=C(Cn1nnc2c(cnn2-c2ccccc2)c1=O)N1CCN(c2ccccc2F)CC1	none
Cc1ccc(-c2nnn(CC(=O)O)n2)cc1	none
NC(=O)c1ccc(-n2nnnc2SCC(=O)Nc2ccccc2-c2ccccc2)cc1	none
CCC1=C(OC(=O)N(CC)CC)N2C(=O)OC(=NCCc3c[nH]c4ccccc34)[C@]2(Cc2ccccc2)[C@H]2C1=CC[C@H]1C(=O)N(CC)C(=O)[C@H]12	none (no result: CYP2C19 activ, CYP2C9 inhib, CYP2C9 act, CYP2C19 inhib)
COc1ccc(OCCSc2ncn[nH]2)cc1	none
CCOC(=O)N1CCC(N2C(=O)c3ccccc3C2Nc2ccc3c(c2)OCCO3)CC1 (stereo unspecified)	none
CCOc1ccc(C2N(c3cc(Cl)ccc3OC)C(=O)C3CCCN32)cc1OC (stereo unspecified)	CYP2C19 inhib 72.0
CCCOC(=O)NC(CC)COC(=O)Nc1cccc(C)c1C (stereo unspecified)	CYP2C19 inhib 72
CCC(C)NC(=O)C(Cc1ccccc1)NS(=O)(=O)c1cccc2nsnc12 (stereo unspecified)	none
O=S(=O)(NC1CCc2ccccc21)c1ccc(S(=O)(=O)N2CCCC2)cc1 (stereo unspecified)	none
COC(=O)c1sc(NC(=O)c2cnccn2)c(C(=O)OC)c1C	none (no result: CYP2C19 activ, CYP2C9 inhib, CYP2C9 act, CYP2C19 inhib)
C/C(N)=C(/C#N)C(=O)COC(=O)CC12CC3CC(CC(C3)C1)C2	CYP2C9 inhib 81, CYP2C19 inhib 78
Cc1nc(NC(=O)c2ccccc2)sc1C1(C)CC(c2c(Cl)cccc2Cl)=NO1 (stereo unspecified)	none (no result: CYP2C19 activ, CYP2C9 inhib, CYP2C9 act, CYP2C19 inhib)
CN(C)CCNC(=O)c1cc2cc(Br)ccc2oc1=O	none
CC(=O)c1cccc(NC2c3ccccc3C(=O)N2Cc2ccc3c(c2)OCO3)c1 (stereo unspecified)	CYP2C9 inhib 61
COc1ccc(C(=O)Nc2nncs2)cc1S(=O)(=O)N1CC(c2ccccc2)CC1=O (stereo unspecified)	CYP2C9 inhib 84
COc1ccc(C(=O)C2CN(c3ccccc3)CC2c2ccc(Cl)cc2)cc1 (stereo unspecified)	CYP2C9 inhib 63.1
Cc1cc(C)cc(NC(=O)NCc2nnc(SCc3ccccc3)n2C)c1	Cav3 T inh -4.3
CSc1cccc(NS(=O)(=O)c2cccc3nsnc23)c1	CYP2C9 inhib 64, CYP2C19 inhib 58
Cc1oc2c(c1C(=O)c1ccccc1)C(=O)C(=O)c1ccccc1-2	CYP2C9 inhib 89.7, CYP2C19 inhib 91.9
Cc1sc2nc(C)n(/N=C/c3ccccc3O)c(=O)c2c1C	CYP2C19 inhib 86.3
CCOc1ccc(NC2c3ccccc3C(=O)N2c2ccc(Cl)cn2)cc1 (stereo unspecified)	none (no result: CYP2C19 activ, CYP2C9 inhib, CYP2C9 act, CYP2C19 inhib)
Cc1noc(C)c1S(=O)(=O)N(C)CC(=O)NCc1ccccc1	none
CC1=CC2=C(OC1N(C)C)c1cccc3cccc(c13)C2=O (stereo unspecified)	none
CC1=NN(C(=O)c2ccc(Br)cc2)C(O)(C(F)(F)OC(F)(F)F)C1 (stereo unspecified)	CYP2C19 inhib 53 (no result: Cav3 T inh)
S=c1oc(-c2ccncc2)nn1CCc1ccncc1	CYP2C9 inhib 85.2, CYP2C19 inhib 98.8
Cc1c(CN(C)C(=O)c2sc3cc(Cl)ccc3c2Cl)cnn1C	CYP2C19 inhib 92.6
CC(C)(C)NC(=O)COC(=O)c1cc(S(=O)(=O)N2CCCCC2)ccc1N1CCOCC1	CYP2C9 inhib 82, CYP2C19 inhib 66
O=C(c1ccc(S(=O)(=O)N2CCC(c3nc4ccccc4[nH]3)CC2)cc1)N1CCOCC1	none
COCCn1c(SCC(=O)OCc2ccccc2)nc2c1c(=O)[nH]c(=O)n2C	none
